From PubChem BioAssay AID559 (PCMD, 2006) come the findings set out here.

One may read the inhibition as the drop in the measured response relative to a control, in per cent.

The structures appear in SMILES notation. In all, about 62,000 compounds went through this assay and about 100 (0.2%) were called active. This is one part of a sample in which actives are shown more often than they occur. Unmarked numbers belong to inactive results. Rule as the data show it: active = inhibition above about 20%; inactive = the rest.

DNA-directed RNA polymerase subunit beta (Escherichia coli (strain K12)), sequence (P0A8V2 whole entry, looked up): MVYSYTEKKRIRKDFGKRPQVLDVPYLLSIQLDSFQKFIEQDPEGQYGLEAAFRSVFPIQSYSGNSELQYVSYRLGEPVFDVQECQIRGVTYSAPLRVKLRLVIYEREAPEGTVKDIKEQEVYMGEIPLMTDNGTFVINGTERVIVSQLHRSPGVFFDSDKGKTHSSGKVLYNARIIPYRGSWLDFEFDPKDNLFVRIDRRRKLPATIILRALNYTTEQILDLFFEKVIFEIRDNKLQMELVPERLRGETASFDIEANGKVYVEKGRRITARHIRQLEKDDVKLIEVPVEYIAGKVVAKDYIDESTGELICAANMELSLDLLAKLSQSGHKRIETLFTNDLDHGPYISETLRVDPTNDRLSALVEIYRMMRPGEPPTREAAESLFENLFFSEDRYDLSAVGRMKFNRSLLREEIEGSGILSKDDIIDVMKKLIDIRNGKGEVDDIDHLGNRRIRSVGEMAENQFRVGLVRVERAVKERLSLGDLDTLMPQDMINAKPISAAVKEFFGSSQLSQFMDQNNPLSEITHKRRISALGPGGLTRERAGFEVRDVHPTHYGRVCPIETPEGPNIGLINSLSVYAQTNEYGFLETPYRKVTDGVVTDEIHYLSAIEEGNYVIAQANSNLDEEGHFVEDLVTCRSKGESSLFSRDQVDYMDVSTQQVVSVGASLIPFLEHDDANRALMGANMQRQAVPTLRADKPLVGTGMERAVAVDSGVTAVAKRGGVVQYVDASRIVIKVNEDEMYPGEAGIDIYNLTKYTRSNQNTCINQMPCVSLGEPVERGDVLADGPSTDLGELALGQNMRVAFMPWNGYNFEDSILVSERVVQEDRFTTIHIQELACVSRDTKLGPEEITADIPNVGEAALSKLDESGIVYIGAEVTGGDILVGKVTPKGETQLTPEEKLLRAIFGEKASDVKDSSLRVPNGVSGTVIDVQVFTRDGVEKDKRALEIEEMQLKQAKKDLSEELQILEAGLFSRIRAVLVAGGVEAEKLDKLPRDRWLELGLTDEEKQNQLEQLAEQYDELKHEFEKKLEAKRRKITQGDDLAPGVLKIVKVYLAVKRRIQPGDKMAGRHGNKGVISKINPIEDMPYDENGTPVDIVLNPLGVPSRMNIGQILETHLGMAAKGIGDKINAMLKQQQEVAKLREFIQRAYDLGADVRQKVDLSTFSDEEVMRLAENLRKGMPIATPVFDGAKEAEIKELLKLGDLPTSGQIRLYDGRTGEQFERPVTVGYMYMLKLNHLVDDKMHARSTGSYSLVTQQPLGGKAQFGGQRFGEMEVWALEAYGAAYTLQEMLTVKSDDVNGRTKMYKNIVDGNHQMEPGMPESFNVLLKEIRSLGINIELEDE

The assay has as its target DNA-directed RNA polymerase subunit beta (Escherichia coli (strain K12)) (UniProt P0A8V2). Kind of assay: bacterial RNA polymerase transcription inhibition – biochemical (AID 559).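 Also: 0% = enzyme without compound and 100% = no enzyme blank.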 To be noted: E. coli RNA polymerase, fluorescence transcription assay; active compounds read high;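 tested at 10 µM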.
On to `CCC(C(=O)N1CCOCC1)n1c(C(=O)OC)cc2occc21` (stereo unspecified), for which the inhibition was -1.1%.
In the case of `CCOC(=O)C1CCCN(C(=O)c2sc3nc(C)nc(N4CCOCC4)c3c2C)C1` (stereo unspecified), the inhibition is 6.92%.
In the case of `CCOc1ccc(Cn2c(SCCCCC#N)nc3c2c(=O)n(C)c(=O)n3C)cc1OCC`, the inhibition was 1.66%.
With `CCOCC(=O)Nc1cc(OC)c(Cl)cc1OC`, the inhibition is 5.42%.
Consider `CC(=O)C1C(c2ccc(Cl)cc2)NC(=O)NC1(O)C(F)(F)F` (stereo unspecified), for which the inhibition was 5.59%.
With `CC(C)C(c1nnnn1Cc1ccccc1)N1CCC(C(N)=O)CC1` (stereo unspecified), the inhibition is 9.07%.
For `Cc1cccc(C2c3c(n(C)c(=O)n(C)c3=O)N=C3c4ccccc4C(=O)C32)c1` (stereo unspecified) the value was 8.94%.
Regarding `O=C(O)C1CC=CCC1C(=O)NCCc1ccccc1` (stereo unspecified), the inhibition was -1.18%.
With `CCOc1ccc(C(C)C)cc1S(=O)(=O)n1nc(C)cc1C`, the inhibition was 5.62%.
For the compound `CCC(C)(C(=O)NC1CCCC1)N(C(=O)CNC(C)=O)c1ccc(C)cc1` (stereo unspecified), the inhibition is 2.29%.
Consider `COc1ccc(Cl)cc1S(=O)(=O)Nc1cccc(C(=O)O)c1`, for which the inhibition was 4.26%.
Take `CC(c1ccccc1)n1c(NCCCn2ccnc2)nc2c1c(=O)[nH]c(=O)n2C` (stereo unspecified): the inhibition is 6.37%.
As to `NS(=O)(=O)c1cc2c(cc1Cl)NC(C(Cl)Cl)NS2(=O)=O` (stereo unspecified), the inhibition was 8.21%.
As for `O=S(=O)(c1ccc(OCC(O)CN2CCN(c3ccccc3Cl)CC2)cc1)N1CCOCC1` (stereo unspecified), the inhibition was 1.46%.
As to `COc1ccc(OC)c(NC(=O)CC(Cc2ccccc2OC)C(=O)O)c1` (stereo unspecified), the inhibition was 4.42%.
As to `C=CCNc1nnc(SCC(=O)N2CCCCC2)c2ccccc12`, the inhibition is 5.18%.
For the compound `CN1CCc2c(sc3c2c(NCc2ccco2)nc2nnnn23)C1`, the inhibition was -5.9%.
For `C=CCOC(=O)C1=C(C)OC(N)=C(C#N)C1c1ccc(F)cc1` (stereo unspecified) the value was 0.25%.
Turning to `COc1ccc(N2CCN(C(=O)CSc3ncnc4c3cnn4-c3ccc(OC)cc3)CC2)cc1`, the inhibition is 3.59%.
The value for `CC(C)(C)NC(=O)NC(=O)COC(=O)Cn1c(C(F)(F)F)nc2ccccc21` was -0.99%; that for `CC(C(=O)N1CCOCC1)N1c2cccc3cccc(c23)S1(=O)=O` (stereo unspecified) was 8.72%.
Turning to `CCOc1cc(-c2nc3cc(C)ccn3c2NCC2CCCO2)ccc1O` (stereo unspecified), the inhibition was 6.06%.
With `COC(=O)c1ccc(C2CC(=O)Nc3cc(OC)c(OC)cc32)cc1` (stereo unspecified), the inhibition was 3.45%.
Regarding `CC(C)(C)c1ccc(C(=O)CSc2ncn[nH]2)cc1`, the inhibition is 5.03%.
The value for `O=C(N1CCOCC1)N1CCOCC1` was 0.65%; that for `COc1ccc(Br)cc1/C=N/n1c(C)nnc1C` was 11.2%.
`CCCCOC(=O)NCN1C(=O)C2C3C=CC(C3)C2C1=O` (stereo unspecified): the inhibition was 0.68%.
Take `CCCCCCn1c(SCC(=O)c2ccccc2)nc2c1c(=O)[nH]c(=O)n2C`: the inhibition is -4.3%.
For the compound `COC(=O)[C@H](Cc1ccccc1)NC(=O)Nc1ccc(S(N)(=O)=O)cc1`, the inhibition is 10.2%.
Turning to `COc1cccc(N2CCN(C(=O)C3CCCN(S(=O)(=O)c4cnc[nH]4)C3)CC2)c1` (stereo unspecified), the inhibition is 6.57%.
Regarding `Cc1cc(C)nc(NC2=NCC(=O)N2c2ccc(Cl)cc2)n1`, the inhibition is 9.3%.
For `O=C(Nc1nc2cc3c(cc2s1)OCCO3)c1cccc(S(=O)(=O)N2CCOCC2)c1` the value was -1.12%.
For `O=C(NCc1ccccc1)C1C(=O)N(Cc2ccccc2)C(=O)C1C1(O)CCCC1` (stereo unspecified) the value was -8.01%.
For the compound `CC(C)NS(=O)(=O)c1ccc(NC(=O)c2cccnc2)cc1`, the inhibition is 4.79%.
Regarding `O=c1c2ccccc2oc2nc3n(c(=O)c12)CCCS3`, the inhibition was 4.21%.
For the compound `CC1(c2ccccc2Cl)NC(=O)N(CC(=O)NC(=O)NCc2ccco2)C1=O` (stereo unspecified), the inhibition was 3.56%.
With `CCc1c(C)c2c(C)[nH]nc2oc1=O`, the inhibition is 6.94%.
As for `COc1cccc(C(CC(=O)NCCN2CCOCC2)NS(=O)(=O)c2ccc(C)cc2)c1OC` (stereo unspecified), the inhibition was 4.2%.
As for `O=C(CSc1n[nH]c(-c2cccnc2)n1)Nc1ccnc2ccccc12`, the inhibition was 11.1%.
Consider `Cc1ccc(C)c2[nH]c(=O)c(CCNC(=O)CC(C)C)cc12`, for which the inhibition was 6.91%.
As for `CCS(=O)(=O)n1nc(-c2ccc(OC)cc2)nc1SC`, the inhibition is 5.44%.
For `O=C(NC1CCCCC1)n1c(=O)oc2cc(S(=O)(=O)N3CCCCC3)ccc21` the value was 5.56%; for `O=C(NCCc1ccccn1)c1ccc(COc2ccccc2)o1`, 5.1%; for `Cn1c(=O)n(C)c2cc(S(=O)(=O)N3CCCc4ccccc43)ccc21`, 0.45%.
The value for `O=C(CSc1ncccn1)NCCc1ccccc1` was 1.73%.
`CC(C)c1nc(-c2ccccn2)no1`: the inhibition is 4.3%.
Take `C=CCOc1ccc(C2/C(=C(\O)c3c(C)[nH]c(C(=O)OC)c3C)C(=O)C(=O)N2CCN(C)C)cc1` (stereo unspecified): the inhibition is -5.38%.
For `COCCCN(C(=O)Cn1ncc2c(=O)oc3ccc(C)cc3c21)C(C)c1ccncc1` (stereo unspecified), the inhibition was 5.04%.
The value for `COc1ccc(OC)c(C2N(c3ccccn3)C(=O)C3CCCN32)c1` (stereo unspecified) was 5.57%; that for `COc1ccccc1C(=O)N1CCNC(=O)C1CC(=O)Nc1ccc(Cl)cc1` (stereo unspecified) was 7.25%.
Take `CC1CCCN(c2ccc(C(=O)NCCc3ccccc3)cn2)C1` (stereo unspecified): the inhibition is 9.14%.
The value for `CCOc1ccc(CNC(=O)C2CC(=O)N(C3CCCC3)C2)cc1OC` (stereo unspecified) was -2.47%; that for `Cc1c(NC(=O)Nc2ccccc2Cl)sc(=S)n1C` was 4.97%.
For `CCOc1ccc(NC(=O)CCC(=O)n2nc(C)cc2C)cc1`, the inhibition is 7.47%.
On to `Nc1nonc1-c1nc2ccccc2n1Cc1ccc(F)cc1`, for which the inhibition was 1.54%.
Regarding `Cc1ccc(NC(=O)CN(C)S(=O)(=O)c2cnc[nH]2)cc1C`, the inhibition is 6.13%.
Take `NC(CSC12CC3CC(CC(C3)C1)C2)C(=O)O` (stereo unspecified): the inhibition is 4.34%.
Regarding `Cn1c(=O)[nH]c(=O)c2c1nc(N1CCN(CCO)CC1)n2CCSc1nc2ccccc2s1`, the inhibition was 7.67%.
`O=C(CCS(=O)(=O)Cc1ccccc1F)NCCCN1CCCCC1`: the inhibition was 2.74%.
For the compound `Cc1ccsc1C(=O)OCC(=O)c1cc2ccccc2o1`, the inhibition was 8.68%.
On to `CCC(C)(NC(=O)c1ccccn1)C(=O)NC1CCCCC1` (stereo unspecified), for which the inhibition was 24.2% (active).
For `COc1cc(OC)cc(-c2nc3nc(C)c(CCC(=O)NCc4ccco4)c(C)n3n2)c1`, the inhibition is 0.61%.
As for `CCCCOc1ccc(NC(=O)CSCC(=O)OCC)cc1`, the inhibition is 20.6% (active).
For `Cc1cc2c(=O)n(C)c(SCC(=O)c3cc4ccccc4o3)nc2s1`, the inhibition is 20.9% (active).
On to `CNC(=O)C1CC(=O)N(Cc2ccc3c(c2)OCO3)C(=Nc2ccc(F)cc2)S1` (stereo unspecified), for which the inhibition was -0.38%.
`CCc1c(C)sc(NC(=O)c2ccc(Br)o2)c1C(=O)OC`: the inhibition was 3.85%.
As to `Cc1ccc(NC(=O)NCC(c2cccnc2)N2CCOCC2)cc1` (stereo unspecified), the inhibition is 6.82%.
On to `CCC(=O)Nc1cccc(NC(=O)CSc2nnnn2C2CCCC2)c1`, for which the inhibition was 9.82%.
The value for `O=C1c2oc3ccc(Br)cc3c(=O)c2C(c2cccc(F)c2)N1CCO` (stereo unspecified) was 2.5%; that for `COCc1cc(C)nc(SCC(=O)Nc2cccc(C)c2)c1C#N` was 10.2%; that for `Cc1cc(C)n(C(=O)c2ccc(S(=O)(=O)N3CCCC3)cc2)n1` was -6.35%.
Take `CN1CCN(CCCNC(=O)c2cc3c(=O)oc4ccccc4c3s2)CC1`: the inhibition is 7.32%.
As for `CCCOc1ccc(C2C(C(=O)c3ccc(C)o3)=C(O)C(=O)N2CCCn2ccnc2)cc1` (stereo unspecified), the inhibition was 5.52%.
Regarding `Cn1c(=O)c2c(nc(N3CCCCCC3)n2CC(=O)c2ccc(Br)cc2)n(C)c1=O`, the inhibition is 6.56%.
On to `CC1CCN(Cc2nc3c(c(=O)n(C)c(=O)n3C)n2Cc2cccc3ccccc23)CC1`, for which the inhibition was 11.8%.
For `Cc1ccc(CC2CC(=O)N(c3ccc4c(c3)OCCO4)C2=O)cc1` (stereo unspecified) the value was 7.6%; for `COCCN(C(=O)CCC(=O)Nc1ccccn1)C(C(=O)NCCC(C)C)c1ccc(OC)cc1` (stereo unspecified), 9.79%; for `COC(=O)c1c(NC(=O)CCN2CCOCC2)sc2c1CCCC2`, 7.91%.
Turning to `C=CCn1c(COc2cccc3cccnc23)nnc1SCC(=O)OC`, the inhibition was 2.75%.
`Cn1c(SCC(=O)Nc2cccc(O)c2)nnc1-c1ccc(S(=O)(=O)N2CCOCC2)cc1`: the inhibition was 0.17%.
As for `CCOC(=O)c1c(CN2CCOCC2)n(-c2ccccc2)c2ccc(O)cc12`, the inhibition is 9.89%.
For `CN1C(=O)c2ccc(NC(=O)c3c(F)c(F)c(F)c(F)c3F)cc2C1=O`, the inhibition was 11.6%.
The value for `Fc1ccccc1OCCCCn1cncn1` was 2.62%; that for `COc1ccc(OCC(=O)OCC(=O)Nc2ccc(S(=O)(=O)N3CCCCC3)cc2)cc1` was 6.57%; that for `Cc1ccc(Cn2c(NC(=O)c3ccco3)nc3ccccc32)cc1` was 3.14%.
For `Clc1ccc(C2CC(c3cccs3)n3ncnc3N2)cc1Cl` (stereo unspecified) the value was 3.31%; for `CC(=O)Nc1ccc(S(=O)(=O)N2CCN(C3CCCCCCC3)CC2)cc1`, 4.11%; for `CCC12CN3CC(CC)(CN(C1)C31C(=O)N(C)c3ccc(C)cc31)C2=O` (stereo unspecified), 9.74%.
For `CCOc1ccc(NS(=O)(=O)c2ccc(OCC(=O)NCCCOC)cc2)cc1`, the inhibition is 0.48%.
Turning to `COc1ccc(-c2nc(CS(=O)CC(=O)NCc3cccnc3)c(C)o2)cc1OC` (stereo unspecified), the inhibition is -0.41%.
Regarding `Cc1cc(C(=O)COC(=O)CCCN2C(=O)c3ccccc3C2=O)c(C)n1C`, the inhibition is 4.5%.
Take `O=C(CCCOc1ccccc1)Nc1cccc(C(=O)O)c1`: the inhibition was 5.97%.
`COc1ccc(-n2nnc3c(=O)n(CC(=O)OCc4ccccc4)cnc32)cc1`: the inhibition is 1.78%.
Turning to `c1ccc(-n2ncc3c(N4CCCC4)ncnc32)cc1`, the inhibition was 10.9%.
Take `Cc1ccc(S(=O)(=O)N2CCN(C(=O)CCC(=O)NC3CCCc4ccccc43)CC2)cc1` (stereo unspecified): the inhibition is 8.3%.
For `O=C(CN1C(=O)C2C3C=CC(C3)C2C1=O)NCC1COc2ccccc2O1` (stereo unspecified), the inhibition is -8.67%.
